Reference: PubChem BioAssay (Tox21)
Inconclusive results are not listed. A call without a number means that no potency is given here. The source made the active and inactive calls. Unless noted, calls come from the whole dose curve; as a rule, active = well fitted curve in the direction sought with a large enough effect in the repeat runs; inconclusive = weak or mixed curves; inactive = no such curve, though single readings can be large; an effect the other way counts as inactive or inconclusive.

Assays:
[1] = molecular target: Luciferin 4-monooxygenase (Photinus pyralis) (UniProt P08659); test: qHTS assay to identify small molecule inhibitors of firefly luciferase (AID 1224835); note: nearly all actives have a fitted effect of over 25% in size; note: potency is the fitted concentration of half-maximal effect
How it was run: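 Biochemical qHTS: compounds run as interplate titrations against purified firefly enzyme, with D-luciferin and ATP each at its KM concentration. Light output recorded by CCD imaging.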

[2] = qHTS assay to identify small molecule agonists of the constitutive androstane receptor (CAR) signaling pathway - cell viability counter screen (AID 1224836); note: series mostly up to about 92 µM; nearly all actives have a fitted effect of over 45% in size
How it was run: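 Double-stable HepG2 hepatoma cells (hCAR plus CYP2B6-2.2kb) are treated for 23 h at 37 C with test compounds in 15-point concentration series. PK11195 at 0.75 uM final is co-added. Cell viability is quantified by CellTiter-Fluor.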

[3] = molecular target: Nuclear receptor subfamily 1 group I member 3 (Homo sapiens) (UniProt Q14994); test: qHTS assay to identify small molecule antagonists of the constitutive androstane receptor (CAR) signaling pathway (AID 1224838); note: nearly all actives have a fitted effect of over 40% in size; note: potency is the fitted concentration of half-maximal effect
How it was run: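 HepG2 cells stably co-transfected with hCAR and a CYP2B6-2.2kb luciferase reporter were seeded 4 h before compound addition at 15 concentrations. Cells were stimulated with 50 nM CITCO (final) for 24 h at 37 C; luciferase luminescence was then read.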

[4] = molecular target: Nuclear receptor subfamily 1 group I member 3 (Homo sapiens) (UniProt Q14994); test: qHTS assay to identify small molecule agonists of the constitutive androstane receptor (CAR) signaling pathway (AID 1224839); note: nearly all actives have a fitted effect of over 15% in size; note: potency is the fitted concentration of half-maximal effect
How it was run: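 Readout: firefly luciferase luminescence via ONE-Glo. System: HepG2 double-stable for hCAR and CYP2B6-2.2kb. Conditions: 15-point compound titration, PK11195 at 0.75 uM final, 24 h incubation.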

[5] = qHTS assay to identify small molecule antagonists of the estrogen related receptor signaling pathway with the pleiotropic PPARgamma coactivator (PGC) from Tox21 10K library - cell viability counter screen (AID 1224840; active = well fitted cell-killing curve with a large enough effect in the repeat runs, not every such curve was filed as active; note: nearly all actives have a fitted effect of over 40% in size; note: potency is the fitted concentration of half-maximal effect)
How it was run: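 PGC/ERR cells were seeded at 2,000 cells/well and left 6 hours at 37 C/5% CO2 before pin-tool addition of compounds in DMSO. After 17.5 hours at 37 C, CellTiter-Fluor was added and fluorescence read 30 minutes later.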

[6] = qHTS assay to identify small molecule antagonists of the constitutive androstane receptor (CAR) signaling pathway - cell viability counter screen (AID 1224837); note: nearly all actives have a fitted effect of over 45% in size; note: potency is the fitted concentration of half-maximal effect
How it was run: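 HepG2 cells stably expressing hCAR and a CYP2B6-2.2kb reporter were plated and pre-incubated 4 hr at 37 C/5% CO2, then given compounds at 15 concentrations plus 50 nM CITCO (final). After 23 hr, viability was read by CellTiter-Fluor fluorescence.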

[7] = qHTS assay to identify small molecule antagonists of the estrogen related receptor signaling pathway with the pleiotropic PPARgamma coactivator (PGC) from Tox21 10K library (AID 1224841; call rule not given here; note: actives are mostly falling curves and most rising ones were filed inactive; nearly all actives have a fitted effect of over 50% in size; note: potency is the fitted concentration of half-maximal effect)
How it was run: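 PGC/ERR reporter cells were seeded at 2,000 cells/well and held 6 hours at 37 C/5% CO2 before pin-tool addition of compounds in DMSO. After 18 hours at 37 C, One-Glo was added and luminescence read after 30 minutes at room temperature.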

[8] = qHTS assay to identify small molecule agonists of the estrogen related receptor signaling pathway with the pleiotropic PPARgamma coactivator (PGC) from Tox21 10K library (AID 1224842); note: nearly all actives have a fitted effect of over 15% in size
How it was run: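 PGC/ERR reporter cell line, 2,000 cells per well, incubated 6 h at 37 C before 23 nL compound in DMSO was added. After 18 h at 37 C, One-Glo luminescence read following 30 min at room temperature.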

[9] = molecular target: Thyrotropin receptor (Homo sapiens) (UniProt P16473); test: qHTS assay to identify small molecule agonists of the thyroid stimulating hormone receptor (TSHR) signaling pathway (AID 1224843; calls by dose curve; note: nearly all actives have a fitted effect of over 45% in size; note: potency is the fitted concentration of half-maximal effect)
How it was run: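 Steps: seed 800 TSHR-HEK293 cells per well; add test compound and hold 30 min at ambient temperature; dispense cAMP-d2 then anti-cAMP cryptate; incubate 1 h at ambient; measure fluorescence intensity.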

Nuclear receptor subfamily 1 group I member 3 (Homo sapiens), sequence (Q14994 whole entry, looked up): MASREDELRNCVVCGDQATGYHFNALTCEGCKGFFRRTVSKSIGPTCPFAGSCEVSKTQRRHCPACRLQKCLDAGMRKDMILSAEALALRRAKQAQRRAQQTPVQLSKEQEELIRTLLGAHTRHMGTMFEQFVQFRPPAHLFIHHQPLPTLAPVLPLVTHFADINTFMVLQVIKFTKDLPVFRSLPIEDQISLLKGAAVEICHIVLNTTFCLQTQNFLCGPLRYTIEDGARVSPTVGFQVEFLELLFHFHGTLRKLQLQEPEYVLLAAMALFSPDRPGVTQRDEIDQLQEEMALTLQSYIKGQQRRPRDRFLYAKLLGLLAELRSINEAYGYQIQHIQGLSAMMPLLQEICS
Luciferin 4-monooxygenase (Photinus pyralis), sequence (P08659 whole entry, looked up): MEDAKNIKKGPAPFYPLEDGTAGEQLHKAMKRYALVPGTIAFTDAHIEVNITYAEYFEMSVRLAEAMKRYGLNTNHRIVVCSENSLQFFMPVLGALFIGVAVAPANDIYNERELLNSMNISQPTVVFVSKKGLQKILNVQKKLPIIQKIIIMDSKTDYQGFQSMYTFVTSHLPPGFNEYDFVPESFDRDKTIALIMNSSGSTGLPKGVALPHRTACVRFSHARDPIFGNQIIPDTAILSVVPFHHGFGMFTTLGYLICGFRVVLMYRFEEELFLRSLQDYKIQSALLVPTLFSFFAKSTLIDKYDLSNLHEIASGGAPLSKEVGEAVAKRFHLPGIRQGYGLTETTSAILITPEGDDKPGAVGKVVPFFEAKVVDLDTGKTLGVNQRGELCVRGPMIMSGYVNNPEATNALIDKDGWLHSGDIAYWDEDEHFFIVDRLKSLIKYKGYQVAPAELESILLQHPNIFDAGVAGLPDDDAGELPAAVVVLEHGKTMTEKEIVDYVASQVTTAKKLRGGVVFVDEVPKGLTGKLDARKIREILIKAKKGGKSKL
Thyrotropin receptor (Homo sapiens), sequence (P16473 whole entry, looked up): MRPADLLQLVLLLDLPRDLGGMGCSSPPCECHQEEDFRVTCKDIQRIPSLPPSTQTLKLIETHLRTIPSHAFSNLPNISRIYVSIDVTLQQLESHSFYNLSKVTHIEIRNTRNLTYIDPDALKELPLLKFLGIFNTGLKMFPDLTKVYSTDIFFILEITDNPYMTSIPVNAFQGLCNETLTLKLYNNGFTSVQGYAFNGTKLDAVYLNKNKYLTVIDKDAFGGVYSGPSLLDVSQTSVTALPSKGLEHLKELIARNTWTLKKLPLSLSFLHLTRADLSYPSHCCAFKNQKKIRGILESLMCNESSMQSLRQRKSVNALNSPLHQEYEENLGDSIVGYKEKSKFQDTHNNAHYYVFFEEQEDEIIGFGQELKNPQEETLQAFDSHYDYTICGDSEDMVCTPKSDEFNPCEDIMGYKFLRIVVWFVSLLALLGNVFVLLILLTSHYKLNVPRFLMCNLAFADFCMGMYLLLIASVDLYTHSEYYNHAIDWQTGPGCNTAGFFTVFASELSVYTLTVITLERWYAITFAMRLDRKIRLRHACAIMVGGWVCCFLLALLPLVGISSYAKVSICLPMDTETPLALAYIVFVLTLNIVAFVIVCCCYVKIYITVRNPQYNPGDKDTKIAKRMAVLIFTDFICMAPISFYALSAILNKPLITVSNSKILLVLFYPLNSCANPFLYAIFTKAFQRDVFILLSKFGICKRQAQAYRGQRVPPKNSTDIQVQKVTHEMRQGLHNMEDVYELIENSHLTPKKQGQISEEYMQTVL

Row | Compound | Potency [1] | Potency [2] | Potency [3] | Potency [4] | Potency [5] | Potency [6] | Potency [7] | Potency [8] | Potency [9]
1 | CCCCc1ccccc1 | inactive | inactive | inactive | inactive | inactive | – | – | – | –
2 | N#Cc1c[nH]cc1-c1cccc2c1OC(F)(F)O2 | inactive | inactive | – | – | – | inactive | 19.3 µM (active) | inactive | –
3 | C1=CCC=C1 | – | inactive | – | – | inactive | inactive | – | – | –
4 | Oc1cc(Cl)c(Cl)c(Cl)c1Cl | – | – | – | – | – | – | 21.2 µM (active) | inactive | inactive
5 | Oc1ccc2[nH]cc(CCCCN3CC=C(c4ccccc4)CC3)c2c1 | – | inactive | – | – | – | – | 5.96 µM (active) | inactive | inactive
6 | COP(=S)(OC)Oc1ccc([N+](=O)[O-])c(C)c1 | – | inactive | inactive | – | – | – | – | inactive | –
7 | CC(C)[C@@H](Nc1ccc(C(F)(F)F)cc1Cl)C(=O)OC(C#N)c1cccc(Oc2ccccc2)c1 (stereo partly drawn) | inactive | inactive | – | inactive | inactive | – | – | – | –
8 | O=C(Cl)c1ccccc1F | inactive | inactive | inactive | inactive | inactive | – | – | – | –
9 | O=S1(=O)OCC2C(CO1)C1(Cl)C(Cl)=C(Cl)C2(Cl)C1(Cl)Cl (stereo not drawn) | 39.9 µM (active) | – | – | 17.2 µM (active) | inactive | – | – | – | 17.2 µM (active)
10 | CC(C)(C)c1ccc(OP(=O)(Oc2ccccc2)Oc2ccccc2)cc1 | inactive | inactive | inactive | 48.9 µM (active) | inactive | – | 7.74 µM (active) | inactive | –
11 | COc1ccc(Cc2nccc3cc(OC)c(OC)cc23)cc1OC | – | inactive | inactive | 15 µM (active) | inactive | inactive | – | – | –
12 | BrCC(Br)(Br)Br | – | inactive | inactive | inactive | inactive | inactive | inactive | inactive | –
13 | CC(C)c1c(CN(C)C(C)Cc2ccccc2)n(C)n(-c2ccccc2)c1=O (stereo not drawn) | inactive | – | inactive | 13.3 µM (active) | inactive | inactive | – | – | –
14 | COP(=O)(OC)O/C(=C\Cl)c1cc(Cl)c(Cl)cc1Cl | inactive | inactive | – | – | – | – | 5.45 µM (active) | inactive | –
15 | S=C=NCCc1ccccc1 | 40 µM (active) | – | – | 9.71 µM (active) | inactive | – | – | – | inactive
16 | CC1=C2C[C@H]3[C@@H](CC=C4C[C@@H](O)CC[C@@]43C)[C@@H]2CC[C@]12O[C@@H]1C[C@H](C)CN[C@H]1[C@H]2C | inactive | – | inactive | inactive | 26.6 µM (active) | inactive | – | – | inactive
17 | Nc1nc(N)c(N)c(N)n1 | inactive | – | – | – | – | – | – | inactive | –
18 | CSSC | inactive | – | 22 µM (active) | inactive | inactive | – | inactive | inactive | inactive

Row | Compound | Potency [1] | Potency [2] | Potency [3] | Potency [4] | Potency [5] | Potency [6] | Potency [7] | Potency [8] | Potency [9]
19 | Oc1cccc(Cl)c1Cl | – | inactive | – | inactive | inactive | inactive | – | inactive | inactive
20 | CCCCCCCc1ccc(O)cc1 | – | inactive | inactive | – | inactive | inactive | – | – | inactive
21 | CCO/N=C(\CC)C1=C(O)CC(c2c(C)cc(C)cc2C)CC1=O (stereo not drawn) | inactive | inactive | inactive | inactive | inactive | – | – | – | –
22 | Nc1ccccc1-c1ccccc1 | – | inactive | inactive | inactive | inactive | inactive | – | inactive | –
23 | COC(=O)N(OC)c1ccccc1COc1ccn(-c2ccc(Cl)cc2)n1 | – | – | inactive | 24.3 µM (active) | inactive | inactive | 0.486 µM (active) | inactive | inactive
24 | FC(F)C(F)(F)OCC(Cn1cncn1)c1ccc(Cl)cc1Cl (stereo not drawn) | inactive | – | – | – | 60.8 µM (active) | – | – | – | –
25 | O.O.O.O=C([O-])[C@H]([O-])[C@@H]([O-])C(=O)[O-].O=C([O-])[C@H]([O-])[C@@H]([O-])C(=O)[O-].[K+].[K+].[Sb+3].[Sb+3] | inactive | – | – | – | 19.4 µM (active) | – | – | – | –
26 | CC(=O)[O-].CC(=O)[O-].O.O.O.[Pb+2] | – | inactive | – | – | inactive | – | – | – | –
27 | COc1cnc(OC)n2nc(NS(=O)(=O)c3c(OCC(F)F)cccc3C(F)(F)F)nc12 | inactive | inactive | inactive | inactive | inactive | – | inactive | inactive | –
28 | COCCC#N | inactive | inactive | – | – | inactive | inactive | – | – | inactive
29 | O=[N+]([O-])[O-].[Tl+] | – | inactive | – | – | inactive | inactive | – | – | inactive
30 | CC(=O)[O][Sn]([c]1ccccc1)([c]1ccccc1)[c]1ccccc1 | 2.24 µM (active) | – | 0.0545 µM (active) | inactive | 0.172 µM (active) | 154 nM (active) | 0.545 µM (active) | inactive | –
31 | CNN | inactive | inactive | – | – | inactive | – | – | – | –
32 | CC[N+]1(CC)CCC(OC(=O)C(O)(c2ccccc2)c2ccccc2)C1 (stereo not drawn) | inactive | – | inactive | inactive | inactive | inactive | – | – | inactive
33 | N#Cc1c2ccccc2cc2ccccc12 | inactive | – | – | inactive | – | – | inactive | inactive | inactive
34 | O.O.O.O.O.O.O=S(=O)([O-])[O-].[Ni+2] | – | inactive | – | – | inactive | inactive | – | – | –
35 | CN1[C@@H]2CC[C@H]1CC(O)C2 (stereo partly drawn) | – | inactive | inactive | inactive | inactive | inactive | – | – | –
